Shown are actives, neighbours in structure and some others; about 21% of the full set was active somewhere.
Shiga toxin inh – inhibitors of Shiga toxin in Vero cells | actives 9.2% (n = 290,000) | inhibition, % at 38.7 µM | Vero cells, Shiga toxin protein synthesis inhibition reporter; in the data active = inhibition mostly above about 28%, no sharp cut-off; inactive = mostly below about 43%; note: 0% is about no effect
CHX counter – counter-screen hit for Shiga toxin inhibitors, cycloheximide; cell reporter, cycloheximide protein synthesis inhibition counterscreen; actives 12% (n = 300,000); max response, %; in the data active = max response mostly above about 13%, no sharp cut-off; inactive = mostly below about 14%; note: read at 38.3 µM for the half of the compounds with a filed dose; 0% is about no effect
Pf growth 96h – P. falciparum growth inhibition at 96 hours | Potency, µM (highest dose often 28.7 µM), for the others: top-dose activity change, negative = inhibition, usual class: inhibitors | actives 6.9% (n = 320,000) | P. falciparum luciferase reporter growth, 96 h | AID 504834; note: potency is the fitted concentration of half-maximal effect; % is set by controls: 0 for no effect and ±100 for the full control effect
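Two-generation exposure (96 h) targets delayed-death phenotype. Reporter parasites carrying integrated firefly luciferase, in red cells at 2% hematocrit and 0.05% parasitemia final, kept at 37 C, 5% CO2; luminescence loss indicates inhibition.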
Pf growth 48h – P. falciparum growth inhibition at 48 hours (one generation); P. falciparum luciferase growth in erythrocytes, 48 h; AID 504832; actives 5.9% (n = 310,000); Potency, µM (highest dose often 28.7 µM), without a hit: top-dose activity change, negative = inhibition, most hits filed as inhibitors; note: potency is the fitted concentration of half-maximal effect; % is set by controls: 0 for no effect and ±100 for the full control effect
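Luminescence readout; reporter = integrated firefly luciferase in P. falciparum. RBC culture at 2% hematocrit, 0.1% parasitemia final, 37 C/5% CO2; decreased signal taken as growth inhibition.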
Active calls of the source: *; i = inactive; ? = inconclusive; · = no result shown; [ ] = dose if it differs, or a comment. Unless noted, calls come from the whole dose curve; as a rule, active = well fitted inhibition curve with a large enough effect; inconclusive = small, poorly fitted or top-dose-only effect, or another doubt; inactive = no such curve, though single readings can be large or run the other way.

SMILES | Shiga toxin inh | CHX counter | Pf growth 96h | Pf growth 48h
COc1ccc2oc(=O)c(-c3nnc(NCc4ccco4)s3)cc2c1 | 63* | 31* | 0% | 55%
Cc1cccc(OCCOC(=O)Nc2ccccc2)c1 | -31 | 16* | -7% | 3%
CCOC(=O)c1cnc2cc(C)nn2c1-c1ccccc1 | -17 | -7 | 96% | 4%
Clc1cc2c(nn1)Nc1ccccc1S2 | 39 | 11* | 43% | 50%
COCCN(C(=O)C1CC1)c1nnc(-c2cccc(C)c2)s1 | 29 | 15* | -15% | 11%
O=C(Nc1cc2c(cc1Cl)OCCCO2)c1ccccc1 | 99* | 31* | · | 138%
Cn1nnnc1Sc1ncnc2scc(-c3ccc(C#N)cc3)c12 | · | · | 1.9µM* | 4.7µM*
N/C(=N\OC(=O)CCCOc1ccccc1)c1ccccc1 | 14 | 23* | i | 18%
CNC(=O)Oc1ccc2c(c1)C(=O)c1ccccc1CO2 | 62 | 16* | 47% | ·
COc1cc2cc(CN(CCc3ccccc3C)C(=S)NCCCN3CCOCC3)c(=O)[nH]c2cc1OC | -7 | -1 | 322% | 7.4µM*
Nc1c(N(CCC2=CCCCC2)C(=O)Cc2ccc(F)cc2)c(=O)[nH]c(=O)n1Cc1ccccc1 | · | · | ? | 9.3µM*
Cc1oc(-c2ccccc2)[n+]([O-])c1C | -12 | -1 | -27% | 9%
Cc1ccccc1NCC(=O)N/N=C\c1ccc2c(c1)OCO2 | 16 | 16 | 87% | 0%
O=C(Nc1ccc(Oc2ccc(Br)cc2)cc1)C1=CC=CN2CCS(=O)(=O)N=C12 | · | · | ? | -5%
COc1ccc(/C=C2\SC(=O)N(CCNC(=O)Cc3coc4cc(C)ccc34)C2=O)cc1OC | 19 | 7 | 7.4µM* | ?
COc1ccc(OC)c(C2=Nn3c(nnc3-c3ccccc3O)SC2)c1 | 1 | 4 | · | ·
Nc1c(C(=O)NCCc2ccc(Cl)cc2)sc2ccc(S(=O)(=O)N3CCCCC3)cc12 | -5 | -2 | ? | 10µM*
O=C(NCCNc1ccccc1[N+](=O)[O-])c1cc(F)c(F)cc1Cl | 154* | 50* | 30% | 36%
Cc1ccsc1C(=O)OCc1nc2ccsc2c(=O)[nH]1 | · | · | 4% | 18%
O=C(NCCc1ccc(F)cc1)c1cc(=O)c2ccccc2o1 | 30 | 25* | -27% | 8%
Cc1ccccc1NC(=O)COc1ccc2c(c1)OC(C)(C)CC2=O | 34* | 38* | 40% | 79%
c1ccc(-c2nc(-c3ccco3)cs2)nc1 | 107* | 30* | 78% | 105%
CCOC(=O)c1c(S(=O)(=O)NCC(=O)N2CCN(c3ccc(OC)cc3)CC2)c(C)n(C)c1C | -10 | -1 | ? | ?
Fc1cccc(Cl)c1Cn1ncc2ccccc21 | 31* | 28* | 11% | 41%
CN(C)Cc1c(O)ccc2c(=O)c(-c3ccc(Cl)cc3)coc12 | 18 | 14* | ? | -30%
SMILES | Shiga toxin inh | CHX counter | Pf growth 96h | Pf growth 48h
O=C(O)c1c(C(=O)O)c(-c2ccc(Br)cc2)n2c1CSC2 | -3 | -5 | -1% | -1%[0.00184 µM]
O=C(NCc1cccc(F)c1)C1CCC(=O)N(C2CC2)C1 (configuration not stated) | 9 | -1 | -3% | 17%
CC1CCC2(CC1)NC(=O)N(CC(=O)Nc1ccc3c(c1)OCCO3)C2=O (configuration not stated) | 71* | 41* | 181% | 120%
CS(=O)(=O)N(CC(=O)N/N=C/c1cccc2c1OCCO2)c1ccccc1Br | -21 | -4 | 49% | -2%
CCOC(=O)N1CCC(N2C(=O)c3ccc(C(=O)Nc4ccc(OC)cc4)cc3C2=O)CC1 | -12 | 2 | ? | 3%
Cn1nc2sc3ccccc3n2c(=O)c1=O | -2 | 3 | 9% | -8%
COc1ccc(-c2cc(C(=O)N3CCc4ccccc4C3)no2)cc1 | 88* | 28* | ? | 12%
O=C(C(=O)N1CCCC1)c1c(-c2ccccc2)[nH]c2ccccc12 | 8 | 1 | -6% | ·
CCOc1ccc(CN(C)C(=O)CNC(=O)C2CCCCC2)cc1OC | -7 | 4 | ? | ?
Cc1occc1C(=O)N/N=C/c1cccc2ccccc12 | 87* | 44* | ? | 37%
CCCCn1c(O)c(C(C)=NCCCn2ccnc2)c(=O)[nH]c1=O | 0 | -2 | · | 21%
O=C(O)C1CCN(S(=O)(=O)c2ccc(N3CCCC3C(=O)O)c([N+](=O)[O-])c2)CC1 (configuration not stated) | 5 | 0 | 11% | 4%
Cc1cc(C)n2nc(C(=O)N/N=C/c3c4ccccc4cc4ccccc34)nc2n1 | 6 | -1 | 12µM* | -9%
O=C(NC1CCCCCCC1)c1cc([N+](=O)[O-])ccc1Cl | -7 | 1 | 21% | -16%
CCCC(=O)NC(Nc1cc(C(F)(F)F)ccc1Cl)C(Cl)(Cl)Cl (configuration not stated) | -10 | -4 | ? | 12µM*
CS(=O)(=O)Oc1ccc2c(c1)O/C(=C\c1cccc([N+](=O)[O-])c1)C2=O | 29 | 4 | ? | ?
COc1ccc2c(c1)O/C(=C\c1sccc1C)C2=O | 123 | 24* | 81% | -72%
CO[C@]1(NC(=O)C2SC(=C(C(N)=O)C(=O)O)S2)C(=O)N2C(C(=O)O)=C(CSc3nnnn3C)CS[C@H]21 (some centres not stated) | · | · | -2%[12.8 µM] | 1%[12.8 µM]
Cc1cc(C)n(CC(O)COc2ccccc2Br)n1 (configuration not stated) | 17 | 11 | ? | -9%
CCN(CC)c1ccc(N2C(=O)/C(=C/c3cccnc3)SC2=S)cc1 | 1 | -4 | ? | ?
COCCCC1CCN(C(=O)c2cc(COc3cc(C)ccc3C)on2)CC1 | 162* | 56* | ? | 22%
COc1ccc(CN2CCN(Cc3cc4ccccc4o3)CC2CCO)cc1C (configuration not stated) | -20 | 0 | -23% | 0%
CN(CC(=O)Nc1ccccc1Br)C(=O)c1cccn1C | · | · | -28% | -3%
COc1ccc(NC(=O)CSc2nnc(Cc3cccs3)n2C)cc1 | · | · | -22% | ?
O=C(N/N=C/c1ccc(-c2ccccc2)o1)c1ccccc1O | 40* | 16 | ? | ?
SMILES | Shiga toxin inh | CHX counter | Pf growth 96h | Pf growth 48h
CC(C)c1nnc(NC(=O)c2ccc(S(=O)(=O)N3CCOCC3)cc2)s1 | -15 | -1 | ? | 13%
CCCOC(=O)c1ccc(NC(=O)c2cnccn2)cc1 | 51* | 26* | 107% | 68%
CSc1ccccc1C(=O)N1CCN(S(=O)(=O)c2sc(C(=O)O)c(C)c2C(=O)O)CC1 | · | · | 13% | 67%
O=C(Nc1ccc(-c2nc3ccccc3o2)cc1)c1ccc(N2C(=O)C3C4C=CC(C4)C3C2=O)cc1 (configuration not stated) | 42* | 22* | 1.9µM* | ·
O=C(Nc1nc2ccccc2[nH]1)c1ccc(OC(F)F)cc1 | 59* | 19* | -21% | -23%
C/C=C/c1ccc(OCCN2C(=O)NC(C)(C)C2=O)c(OC)c1 | 12 | 4 | · | ?
c1ccc(-c2ccc(-c3cn4c(n3)CCC4)cc2)cc1 | 58* | 37* | 27% | ·
COC(=O)c1nn(-c2nc(-c3ccc(OC)c(OC)c3)cc(C(F)(F)F)n2)cc1[N+](=O)[O-] | -15 | -7 | 17µM* | -17%
C=CC[C@H]1CC(C)=C[C@H](CC=C)N1 | 3 | 2 | ? | 0.93µM*

High-throughput results: PubChem, National Center for Advancing Translational Sciences (NCATS)
